# High-throughput results from PubChem BioAssay.
# Only some compounds are listed: those with a hit (about 2.9% of all), similar ones and a draw of the others.
# PME-1 inh – blocks human protein phosphatase methylesterase 1. Q9Y570. recombinant PME-1, FP-Rh probe fluorescence polarization. inhibition, % at 5.9 µM. 320,000 tested, 0.53% active. AID 2130;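 active = inhibition above the campaign mean of all compounds plus 3 SD, cut at about 26% in these data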;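 note: competitive labeling of PME-1 active site by serine hydrolase directed probe; 0% = PME-1 with DMSO and 100% = wells lacking PME-1 enzyme; inhibitors block probe labeling so polarization falls and inhibition rises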
# pPAFAH FP inh – inhibitors of human plasma PAF acetylhydrolase (pPAFAH); Q13093; recombinant pPAFAH, FP-rhodamine probe fluorescence polarization; inhibition, % at 3.39 µM; 330,000 tested, 1.5% active; AID 463082;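 active = inhibition above the mean inhibition across the screen plus 3 SD, cut at about 25% in these data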;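 note: inhibitors block binding of the rhodamine activity-based probe so polarization drops; 0% = enzyme with DMSO and 100% = wells lacking pPAFAH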
# PAFAH1B3 FP inh – PAFAH1B3 (human) inhibition | inhibition, % at 3.39 µM | 340,000 tested, 0.28% active | Q15102 | recombinant PAFAH1B3, FP-rhodamine probe, fluorescence polarization | AID 492972;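 active = inhibition above the screen-wide average of all tested compounds plus 3 SD, cut at about 25% in these data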;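 note: 0% = enzyme with DMSO only and 100% = wells lacking PAFAH1B3 protein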
# Target sequence (Q15102 whole entry, looked up): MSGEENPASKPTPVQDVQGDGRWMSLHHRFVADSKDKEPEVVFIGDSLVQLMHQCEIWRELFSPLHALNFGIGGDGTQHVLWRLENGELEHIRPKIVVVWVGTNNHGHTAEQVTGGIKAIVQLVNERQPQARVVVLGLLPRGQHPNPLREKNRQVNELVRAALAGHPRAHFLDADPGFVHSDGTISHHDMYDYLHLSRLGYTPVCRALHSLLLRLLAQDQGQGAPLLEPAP
# PAFAH1B2 FP inh – PAFAH1B2 (human) inhibition; recombinant PAFAH1B2, FP-rhodamine activity probe, fluorescence polarization; inhibition, % at 3.39 µM; 340,000 tested, 1.2% active; AID 492953;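 active = inhibition above the mean of all tested compounds plus 3 SD, cut at about 24% in these data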;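 note: 0% = enzyme with DMSO and 100% = wells lacking PAFAH1B2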
# Target sequence (P68402 whole entry, looked up): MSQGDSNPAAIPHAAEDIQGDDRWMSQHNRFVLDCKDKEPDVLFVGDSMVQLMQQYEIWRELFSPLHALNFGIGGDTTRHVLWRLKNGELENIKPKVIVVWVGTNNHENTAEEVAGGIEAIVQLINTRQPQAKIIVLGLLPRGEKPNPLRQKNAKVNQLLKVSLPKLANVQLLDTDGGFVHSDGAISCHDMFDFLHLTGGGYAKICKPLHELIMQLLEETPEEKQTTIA
# PAFAH2 FP inh – PAFAH2 (human) inhibition. inhibition, % at 3.39 µM. recombinant PAFAH2, FP-rhodamine activity probe, fluorescence polarization. 340,000 tested, 0.99% active. Q99487;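 active = inhibition above the mean over all tested compounds plus 3 SD, cut at about 30% in these data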;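 note: inhibitors block probe labeling of enzyme so polarization drops; 0% = enzyme with DMSO and 100% = wells lacking PAFAH2 protein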
# Fam108B counter – Fam108B inhibition, counter-screen for RBBP9 inhibitors; recombinant Fam108B, FP-Rh probe fluorescence polarization; inhibition, % at 9.51 µM; 300,000 tested, 0.33% active; AID 1947;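 active = inhibition above the screen mean inhibition plus 3 SD, computed separately per campaign, cut at about 18% in these data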;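 note: inhibitors lower polarization as less probe binds the enzyme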
# * hit, by the source's call; · = no result given.
SMILES,PME-1 inh,pPAFAH FP inh,PAFAH1B3 FP inh,PAFAH1B2 FP inh,PAFAH2 FP inh,Fam108B counter
CSCCC(NC(=O)c1ccccc1Br)C(=O)N1CCN(C/C=C/c2ccccc2)CC1 (stereo not given),·,·,9.3,6.0,-6.5,·
Cc1ccc(C(=O)N2CCN(c3ncccn3)CC2)c(C)c1,3.5,-8.8,2.6,-1.5,12.8,-3.3
CCN(C(=O)CN1C(=O)NC(c2ccccc2)(c2ccc(C)c(C)c2)C1=O)C1CCCCC1 (stereo not given),-1.9,8.3,6.1,26.2*,-2.0,·
O=C(CSc1nc2ccccc2o1)NCC1CCCO1 (stereo not given),3.5,1.6,20.7,24.2*,32.1*,0.3
CC(C)(C)c1ccc(CCC(CC(=O)O)CC(=O)O)cc1,-1.4,6.6,14.3,26.6*,-1.0,-2.1
N#CC1=C(N)c2ccccc2CC12CCCCC2,-0.6,7.1,-5.0,34.8*,4.3,0.7
COc1ccc(CCNC(=O)C(=O)NCc2ccccn2)cc1,1.3,4.8,9.6,4.2,-1.2,-2.5
COc1ccc(CCNC(=O)CCNC(=O)N2CC(=O)Nc3ccccc32)cc1,-10.5,-4.6,7.9,5.9,-0.1,-7.5
NNC(=O)c1cc(O)c(O)c(O)c1,-11.7,30.3*,10.1,7.5,2.4,0.7
O=c1cc(N=Nc2ccc(Cl)cc2)[nH]c(=O)[nH]1,1.6,5.8,-0.3,15.3,-3.5,-0.3
Cc1cc(CSCc2ccc(Cl)cc2)no1,0.1,2.8,-3.0,27.4*,-0.3,-0.1
CCCCn1c(/C=N/Nc2nc3ccccc3[nH]2)nc2ccccc21,52.2*,11.2,14.5,3.6,2.0,4.3
Cc1ccc(N/N=C(/Sc2nnnn2-c2ccccc2)C(=O)c2ccccc2)cc1,-2.1,2.3,-2.8,26.9*,-0.2,0.1
CC(C)(C)OC(=O)N1CCC(C(=O)NCC2CCCO2)CC1 (stereo not given),2.2,3.6,3.3,3.8,-1.8,6.3
Cc1ccc(-c2cc(C(=O)OCC(=O)N(C)C3CCS(=O)(=O)C3)c3ccccc3n2)o1 (stereo not given),-5.0,0.0,0.5,5.7,-3.3,-9.2
C(=N\C(/N=C/c1ccco1)c1ccco1)/c1ccco1,4.8,13.0,13.8,0.5,5.7,4.2
Cc1ccc2c(c1C)-c1c(ccc(C)c1C)C(=O)C2=O,·,·,70.1*,14.5,30.9*,·
Cc1ccc(NC(=O)c2cc(N3C(=O)C4CC=CCC4C3=O)ccc2N2CCOCC2)cc1Cl (stereo not given),-3.4,25.8*,12.3,-3.3,3.3,-0.2
CC(C)c1ccc(C(CC(=O)c2ccc(Cl)cc2)C(=O)O)cc1 (stereo not given),0.5,4.6,-1.9,38.2*,-13.8,4.8
Cc1ccccc1-c1cc(=O)c2c(O)cccc2o1,-2.6,3.4,7.3,-0.6,-1.0,-1.2
Brc1ccc(/C=N/Nc2nc3ccccc3o2)cc1,31.1*,3.8,8.4,9.5,-6.8,-5.7
O=C(NCc1ccncc1)C(=O)NCC1OCCN1S(=O)(=O)c1ccc(F)cc1 (stereo not given),2.9,0.6,4.5,0.1,-0.4,-1.9
Cn1ccnc1C(O)c1ccccc1 (stereo not given),-0.4,4.8,2.1,2.0,1.1,-1.3
O=C1N[C@H](Cc2ccccc2)COC(=O)[C@@H](Cc2ccc(F)cc2)CC/C=C/C[C@H]1CC(=O)N(CCO)Cc1ccccc1,·,28.9*,-2.6,6.5,27.6,·
Cc1ccc(-c2[nH]c(-c3ccc(C(=O)O)cc3)nc2-c2ccccc2)cc1,4.1,30.8*,0.7,5.5,1.8,3.5
SMILES,PME-1 inh,pPAFAH FP inh,PAFAH1B3 FP inh,PAFAH1B2 FP inh,PAFAH2 FP inh,Fam108B counter
CCC(c1ccc(O)c(O)c1)C(CC)c1ccc(O)c(O)c1 (stereo not given),·,·,-4.1,27.1*,-2.4,·
Cc1ccc(-c2nnc(SCC(=O)NC3CCCC3)n2C)cc1,-3.1,5.2,-5.2,1.6,0.2,4.1
COc1ccc(C2CC(c3ccccc3)=NN2c2ccc(Cl)c(C(=O)O)c2)cc1 (stereo not given),8.8,34.0*,9.7,1.3,7.2,3.5
Cc1ccc(CC(=O)O/N=C(\N)Cc2ccc([N+](=O)[O-])cc2)cc1,2.9,7.1,-0.6,13.4,9.0,-0.1
Cc1cc(NC(=O)c2ccc(Cl)cc2)c(C)cc1O,-3.1,4.0,7.3,3.6,-2.0,-1.2
Cc1ccc(SCC(=O)O/N=C(\N)c2cccnc2)cc1,-3.2,-4.7,4.3,75.4*,-0.1,-2.8
Cn1nc(-c2ccccc2)cc1NC(=O)c1ccc(Cl)cc1,0.7,0.5,-5.8,4.5,-11.0,-1.6
N#Cc1c(-c2ccccc2)cc(-c2ccccc2)[nH]c1=O,3.7,2.7,2.5,3.8,-7.3,-7.6
CCOC(=O)c1sc(N2C(=O)C(O)=C(C(=O)c3ccco3)C2c2cccc(Cl)c2)nc1C (stereo not given),-37.6,2.5,1.7,0.4,23.2,-7.8
O=C(NCCC1=CCCCC1)C1CCN(S(=O)(=O)c2cccs2)CC1,28.5*,1.2,2.3,14.1,4.9,-0.7
CN(C)S(=O)(=O)c1cccc(C(=O)OCC(=O)Nc2sccc2C(N)=O)c1,6.2,0.7,15.4,2.4,11.7,-1.2
Cc1cccc[n+]1C1C(c2ccccc2)C(C#N)=C(C(=C=[N-])C#N)NC1(O)C1CC1 (stereo not given),-12.9,28.8*,21.3,16.3,30.5*,7.8
CC(NC(=O)COC(=O)C12CC3CC(CC(Br)(C3)C1)C2)c1ccccc1 (stereo not given),·,3.3,1.9,40.5*,13.5,·
Oc1ccc(Br)cc1-c1nc2cnccn2c1NC1CCCC1,26.2*,16.7,9.8,6.9,3.6,9.6
CC(NC(=O)c1cc(S(=O)(=O)N2CCOCC2)ccc1N1CCCC1)c1ccc(Cl)c(Cl)c1 (stereo not given),-1.3,28.4*,3.6,-0.7,9.7,2.1
O=C(Nc1ccccc1C(=O)O)c1cc(S(=O)(=O)Nc2cccc(F)c2)ccc1Cl,-0.7,31.3*,1.0,4.0,-8.2,-3.8
CC(=O)c1ccc(N2CCN(S(=O)(=O)c3cc4c(cc3C)NC(=O)CO4)CC2)cc1,-3.2,-1.1,-2.9,-0.6,6.5,-5.2
CN(C)S(=O)(=O)c1ccc(NC(=O)CSc2nc3ccccc3n2-c2ccccc2)cc1,-38.8,11.7,-18.6,-14.1,-26.8,-31.3
CCCCCCCCC[n+]1cccc2c3ccccc3ccc21,-8.5,6.6,-0.6,1.6,-1.6,3.1
CCC(=O)NC1=C(C#N)C2(CCCC2)Cc2ccccc21,-9.5,1.2,6.2,18.6,1.5,2.6
O=c1[nH]c(C2CCN(S(=O)(=O)c3ccc(C(F)(F)F)cc3)CC2)nc2c1nnn2Cc1ccc(F)cc1,68.2*,3.2,-7.4,8.5,7.7,-3.4
COc1ccccc1NCCC(=O)O,-0.9,1.9,9.5,-5.7,-3.8,-3.5
